JMJD2A Tudor inh: qHTS Assay for Inhibitors of JMJD2A-Tudor Domain. Lysine-specific demethylase 4A (Homo sapiens), O75164. AlphaScreen JMJD2A-Tudor / H3K4me3 peptide binding. Potency, µM (series often up to 114 µM), for inactives: top-dose activity change, negative = inhibition, hits mostly inhibitors. actives 4.4% (n = 390,000). AID 504339, 2011; note: % is set by controls: 0 for no effect and ±100 for the full control effect; nearly all actives have a fitted effect of over 50% in size
BAZ2B inh: qHTS Assay for Inhibitors of BAZ2B | Bromodomain adjacent to zinc finger domain protein 2B (Homo sapiens), Q9UIF8 | AlphaScreen BAZ2B-H3K14Ac peptide displacement | Potency, µM (doses to about 114 µM), for the others: at the top dose activity change, negative = inhibition, usual class: inhibitors | actives 4.4% (n = 360,000) | AID 504333, 2011; note: % is set by controls: 0 for no effect and ±100 for the full control effect; nearly all actives have a fitted effect of over 60% in size
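Inhibition is scored as reduced AlphaScreen emission. The BAZ2B/b-H3(5-23)K14Ac complex (50 nM each) in PBS pH 7.4, 0.01% Tween-20 meets compound (up to 110 uM) for 30 min at RT before bead addition.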
HP1b binding inh: HTS for Inhibitors of HP1-beta Chromodomain Interactions with Methylated Histone Tails; Chromobox protein homolog 1 (Homo sapiens), P83916; AlphaScreen HP1-beta / biotin-H3K9me3 peptide binding; Potency, µM (highest dose often 114 µM), for the others: top-dose activity change, negative = inhibition, actives largely listed as inhibitors; actives 0.56% (n = 390,000); AID 540317, 2011; note: nearly all actives have a fitted effect of over 70% in size
Target sequence (P83916 whole entry, looked up): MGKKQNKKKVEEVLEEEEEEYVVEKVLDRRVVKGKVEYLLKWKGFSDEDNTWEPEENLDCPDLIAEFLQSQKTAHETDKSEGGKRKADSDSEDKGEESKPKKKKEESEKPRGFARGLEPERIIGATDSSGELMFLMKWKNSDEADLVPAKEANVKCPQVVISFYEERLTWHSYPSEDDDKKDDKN
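HP1-beta protein (50 nM final) preincubated 30 min at room temperature with biotinylated H3(1-18)K9me3 peptide (50 nM) in PBS pH 7.4, 0.01% Tween-20, then compound added for 30 min. AlphaScreen streptavidin donor/nickel chelate acceptor beads (10 ug/mL final), 30 min dark, luminescence read.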
ALOX12 inh: Primary qHTS assay for inhibitors of human arachidonate 12S-lipoxygenase (ALOX12): Round 2; purified 12hLO, xylenol orange hydroperoxide absorbance; Potency, µM (highest dose often 108 µM), for inactives: at the highest dose activity change, negative = inhibition, most hits filed as inhibitors; actives 1.1% (n = 580,000); AID 1671190, 2021; note: % is set by controls: 0 for no effect and ±100 for the full control effect
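Purified human 12hLO (150 nM final) in 25 mM Hepes, 0.01% Triton X-100, pH 7.0 was preincubated 15 min at room temperature with compound. Then 40 uM arachidonic acid was added, 30 min. Hydroperoxide was read by Fe-XO absorbance ratio 573/405 nm.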
Sfp PPTase inh: qHTS Assay for Inhibitors of Bacillus subtilis Sfp phosphopantetheinyl transferase (PPTase) | Biochemical Sfp PPTase activity, qHTS | 4'-phosphopantetheinyl transferase ffp (Bacillus subtilis), Q9F4F7 | Potency, µM, for the others: largest response in the series, negative = inhibition, actives largely listed as inhibitors | actives 3.5% (n = 310,000);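 note: the enzyme is Sfp with the accession as filed and its product quenches rhodamine fluorescence; 0% = enzyme reaction without inhibitor and -100% = no enzyme wells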
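Fluorescence-quenching assay with 15 nM Sfp, 5 uM rhodamine-CoA and 12.5 uM BHQ-2-labelled ybbR peptide in pH 7.6 Hepes/MgCl2 buffer. Enzyme was pre-incubated with compound for 15 min at room temperature. Rate was taken from the 30-min fluorescence change (525/598 nm).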
G9a block: qHTS Assay for Inhibitors of Histone Lysine Methyltransferase G9a; Histone-lysine N-methyltransferase EHMT2 (Homo sapiens), Q96KQ7; G9a H3K9 monomethylation, AlphaScreen, 2 h; Potency, µM (highest dose often 102 µM), for inactives: at the top dose activity, negative = inhibition, actives largely listed as inhibitors; actives 8.8% (n = 350,000); AID 504332, 2011; note: % is set by controls: 0 for no effect and ±100 for the full control effect; nearly all actives have a fitted effect of over 75% in size
Target sequence (Q96KQ7 913-1193 limits assumed): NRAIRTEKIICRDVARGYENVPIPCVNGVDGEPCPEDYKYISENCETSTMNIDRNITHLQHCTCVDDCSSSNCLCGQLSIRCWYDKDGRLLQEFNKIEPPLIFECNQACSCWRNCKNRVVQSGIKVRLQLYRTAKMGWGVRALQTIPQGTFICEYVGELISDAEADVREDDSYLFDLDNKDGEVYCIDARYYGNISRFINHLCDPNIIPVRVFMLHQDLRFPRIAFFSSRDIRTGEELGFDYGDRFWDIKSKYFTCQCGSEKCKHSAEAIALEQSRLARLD
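Methyltransferase reactions run at room temperature for 2 h (20 nM enzyme, 500 nM biotin-H3K9 peptide, 20 uM SAM) after a 15 min compound preincubation; product detected by AlphaScreen beads and anti-H3K9me1 antibody.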
* hit, by the source's call; u = inconclusive; x = no result shown; [ ] = dose if it differs, or a comment. An excerpt weighted towards active compounds, which were near 8.7% of everything screened. Calls come from the whole dose curve; as a rule, active = well fitted curve in the direction sought with a large enough effect; inconclusive = small, poorly fitted or top-dose-only effect, or another doubt; inactive = no such curve, though single readings can be large; an effect the other way counts as inactive or inconclusive. Potency is the fitted concentration of half-maximal effect.

SMILES	JMJD2A Tudor inh	BAZ2B inh	HP1b binding inh	ALOX12 inh	Sfp PPTase inh	G9a block
COc1ccc(C2C3=C(CC(c4ccco4)CC3=O)Nc3ccccc3N2C(C)=O)cc1 (stereo unspecified)	-20%	6%	-4%	-17%	14%	11%
O=C(Nc1sc2c(c1C(=O)NCc1ccccc1)CCCC2)c1cc(=O)c2ccccc2o1	-18%	-12%	u	-13%	x	11µM*
CC1(C)[C@H](Cc2cc(CN3CCOCC3)on2)C[C@@H]1NCc1ccccc1O	x	x	x	-10%[176 µM]	x	x
C#CCOCCOCCOCCNc1nc(N2CCN(C(=O)C([C@@H](C)O)n3cc([C@@H](N)CCCCN)nn3)CC2)nc(N2CCN(C(=O)[C@H](CCC(=O)O)n3cc([C@@H](N)[C@H](C)CC)nn3)CC2)n1 (stereo partly specified)	89µM*	x	18%	u	x	x
Cc1ccc(S(=O)(=O)N/N=C/c2ccccc2O)cc1[N+](=O)[O-]	-11%	-38%	5%	6%	10%	u
O=C(CN1C(=O)/C(=C/c2cccc(Cl)c2)SC1=S)NC1C=CS(=O)(=O)C1 (stereo unspecified)	-19%	-27%	2%	u	-27%	-8%
CCCC(c1nnnn1Cc1ccco1)N1CCN(c2ccccc2)CC1 (stereo unspecified)	-16%	56µM*	16%	-5%	-25%	u
CCC(=O)N1CCc2sc(C(=O)NCc3ccc(Cl)cc3)cc2C1	x	x	x	37%	x	x
CCCOc1ccc(C(=O)NNC(=S)NC(=O)c2ccccc2[N+](=O)[O-])cc1	-29%	-8%	7%	u	31%	43%[0.501 µM]
CN1CC(=O)N(C2CCCNC2)Cc2c1ncnc2N1CCCC(O)C1 (stereo unspecified)	x	x	x	-26%[6.33 µM]	x	x
O=C(O)c1cccc([N+](=O)[O-])c1C(=O)Nc1nc2ccccc2s1	3%	-14%	12%	-1%	1%	79µM*
CCOc1ccc(Cc2n[nH]c(=S)n2N)cc1	8.9µM*	-31%	u	u	56µM*	u
Cc1ccc(S(=O)(=O)N2CCN(C(=O)c3cc4cc(C)ccc4nc3C)CC2)cc1	x	x	x	40µM*	x	x
Cc1noc(C)c1Cc1ccc(C(=O)N2CCCCCCNC(=O)[C@@H]3CCCC[C@@H]32)o1	x	x	x	6%	x	x
CC(C)CCN1CC(Oc2cccc(C(=O)N3CCOCC3)c2)C1	x	x	x	-2%	x	x
CCN(Cc1ccccc1)C(=O)C1CCN(CC2CC=CCC2)CC1 (stereo unspecified)	3.2µM*	u	u	u	9%	7.9µM*
c1cncc(-c2[nH]ncc2CNCc2cccs2)c1	x	x	x	7.1µM*	x	x
CCCCOCc1cc(CN2CCN(c3cccc(Cl)c3)CC2)c(O)c2ncccc12	4µM*	5.6µM*	59%	u	x	-2%[59 µM]
Cc1ccc(-c2cc(Nc3ccccc3C(F)(F)F)nc(C)n2)cc1	x	x	x	16µM*	x	x
CNS(=O)(=O)c1ccc2c(c1)NC(=O)C1CCCN21 (stereo unspecified)	-21%	-6%	27%	-25%	-10%	u
CCN(c1ccccc1C)S(=O)(=O)c1nnc(NC(=O)c2ccccc2C)s1	u	u	-10%	0%	x	2.5µM*
Cc1nn(CCOc2ccccc2Cl)c(C)c1[N+](=O)[O-]	-8%	4%	10%	23%	5%	50µM*
Cc1ccc2nc(-c3cccnc3)cc(C(=O)Nc3cccc(C)n3)c2c1	x	x	x	18%	x	x
CCc1cnc2c(c1SC(C(C)=O)C(=O)N(C)C)c(=O)n(C)c(=O)n2C (stereo unspecified)	28µM*	-30%	u	u	x	4.5µM*
CN1CCN(C(=O)CNc2nc(Cl)nc3nc[nH]c23)CC1	x	x	x	2%	x	x
CC(C)N1CCCC2(CCN(S(=O)(=O)c3ccc(F)cc3F)C2)C1=O (stereo unspecified)	x	x	x	34%	x	x
